This is part of a sample that, as a whole, favours compounds with a hit. Of some 83,000 tested, about 20% had one in any assay.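 Single-concentration screen, 48 h exposure, 96-well plates. Endpoint: percent growth. Below 10 = active.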 A number with no mark means an inactive call. Calls of active or inactive are those of the source.
Tests used:
Experiment in all cases: NCI-60 one-dose screen, 48 h (100 = growth as untreated, 0 = no growth, -100 = all killed)
Settings in all cases: 10 µM unless noted
RPMI-8226 leukemia = system: RPMI-8226 leukemia
OVCAR-8 ovarian = system: OVCAR-8 ovarian
OVCAR-5 ovarian = system: OVCAR-5 ovarian
OVCAR-4 ovarian = system: OVCAR-4 ovarian
SK-OV-3 ovarian = system: SK-OV-3 ovarian
IGROV1 ovarian = system: IGROV1 ovarian
OVCAR-3 ovarian = system: OVCAR-3 ovarian
HS 578T breast = system: HS 578T breast
NCI/ADR-RES ovarian = system: NCI/ADR-RES ovarian
T-47D breast = system: T-47D breast

O=C1NC(SCc2ccc(F)cc2)=N/C1=C/c1cccc(OCc2ccc(Cl)cc2)c1
growth (RPMI-8226 leukemia): 53.5% | growth (OVCAR-8 ovarian): 52.8% | growth (OVCAR-5 ovarian): 66.1% | growth (OVCAR-4 ovarian): -48.4% (active) | growth (SK-OV-3 ovarian): 55.4% | growth (IGROV1 ovarian): 26.6% | growth (OVCAR-3 ovarian): 18.1% | growth (HS 578T breast): 29.6% | growth (NCI/ADR-RES ovarian): 65.8% | growth (T-47D breast): 53.5%

O=C(CCc1nnco1)c1nc2ccc([N+](=O)[O-])cc2[nH]1
growth (RPMI-8226 leukemia): 129% | growth (OVCAR-8 ovarian): 105% | growth (OVCAR-5 ovarian): 108% | growth (OVCAR-4 ovarian): 105% | growth (SK-OV-3 ovarian): 107% | growth (IGROV1 ovarian): 97.6% | growth (OVCAR-3 ovarian): 105% | growth (HS 578T breast): 102% | growth (NCI/ADR-RES ovarian): 104% | growth (T-47D breast): 101%

N#C/C(=C/c1ccc(O)c([N+](=O)[O-])c1)c1nc(-c2ccc([N+](=O)[O-])cc2)cs1
growth (RPMI-8226 leukemia): 9.81% (active) | growth (OVCAR-8 ovarian): 48.4% | growth (OVCAR-5 ovarian): 108% | growth (OVCAR-4 ovarian): 34.1% | growth (SK-OV-3 ovarian): 38.9% | growth (IGROV1 ovarian): 55.9% | growth (OVCAR-3 ovarian): 23.5% | growth (HS 578T breast): 44.2% | growth (NCI/ADR-RES ovarian): 33.4% | growth (T-47D breast): 11.2%

COc1cccc(C(=O)OCCn2nc3c4c(cccc42)C(=O)c2ccccc2-3)c1O
growth (RPMI-8226 leukemia): 30% | growth (OVCAR-8 ovarian): 56.7% | growth (OVCAR-5 ovarian): 69.3% | growth (OVCAR-4 ovarian): 59.8% | growth (SK-OV-3 ovarian): 120% | growth (IGROV1 ovarian): 44.9% | growth (OVCAR-3 ovarian): 3.88% (active) | growth (HS 578T breast): 20.1% | growth (NCI/ADR-RES ovarian): 22.5% | growth (T-47D breast): 40.8%

COC(=O)c1ccc2c(c1)NC(=O)[C@@H]1CCCN21
growth (RPMI-8226 leukemia): 96.6% | growth (OVCAR-8 ovarian): 97.5% | growth (OVCAR-5 ovarian): 112% | growth (OVCAR-4 ovarian): 88.4% | growth (SK-OV-3 ovarian): 95.2% | growth (IGROV1 ovarian): 101% | growth (OVCAR-3 ovarian): 102% | growth (HS 578T breast): 105% | growth (NCI/ADR-RES ovarian): 100% | growth (T-47D breast): 86.3%

CCN1CCC[C@H]1c1cc(O)c2c(c1OC)C[C@H]1C[C@H]3[C@H](N)C(=O)C(C(N)=O)=C(O)[C@@]3(O)C(=O)C1=C2O
growth (RPMI-8226 leukemia): -18.8% (active) | growth (OVCAR-8 ovarian): -0.399% (active) | growth (OVCAR-5 ovarian): 4.81% (active) | growth (OVCAR-4 ovarian): -0.794% (active) | growth (SK-OV-3 ovarian): -1.89% (active) | growth (IGROV1 ovarian): -5.97% (active) | growth (OVCAR-3 ovarian): 2.36% (active) | growth (HS 578T breast): -3.05% (active) | growth (NCI/ADR-RES ovarian): 9.29% (active) | growth (T-47D breast): -8.2% (active)

C#C[C@@]1(O)[C@@H](CO)O[C@@H](n2cc(Br)c3c(N)ncnc32)[C@@H]1O
growth (RPMI-8226 leukemia): 0.406% (active) | growth (OVCAR-8 ovarian): -0.359% (active) | growth (OVCAR-5 ovarian): 18.8% | growth (OVCAR-4 ovarian): 5.79% (active) | growth (SK-OV-3 ovarian): -8.02% (active) | growth (IGROV1 ovarian): -22.5% (active) | growth (OVCAR-3 ovarian): -25.5% (active) | growth (HS 578T breast): -5.73% (active) | growth (NCI/ADR-RES ovarian): 1.19% (active) | growth (T-47D breast): -20.1% (active)

COc1cc(N=Nc2cc(S(=O)(=O)O)cc3cc(S(=O)(=O)O)cc(O)c23)c(C)cc1N=Nc1c(S(=O)(=O)O)cc2cc(Nc3ccccc3)ccc2c1O
growth (RPMI-8226 leukemia): 103% | growth (OVCAR-8 ovarian): 106% | growth (OVCAR-5 ovarian): 111% | growth (OVCAR-4 ovarian): 97.8% | growth (SK-OV-3 ovarian): 102% | growth (IGROV1 ovarian): 96.6% | growth (OVCAR-3 ovarian): 97.2% | growth (HS 578T breast): 108% | growth (NCI/ADR-RES ovarian): 110% | growth (T-47D breast): 93.4%

Cc1c(O)c(=O)ccn1-c1nc2ccccc2s1
growth (RPMI-8226 leukemia): 96.8% | growth (OVCAR-8 ovarian): 85.4% | growth (OVCAR-5 ovarian): 98.7% | growth (OVCAR-4 ovarian): 97.7% | growth (SK-OV-3 ovarian): 99% | growth (IGROV1 ovarian): 109% | growth (OVCAR-3 ovarian): 100% | growth (HS 578T breast): 95% | growth (NCI/ADR-RES ovarian): 57.1% | growth (T-47D breast): 92.4%

O=C(/C(=C/c1ccc([N+](=O)[O-])cc1)SCc1ccc(Cl)cc1)c1ccc(F)cc1
growth (RPMI-8226 leukemia): -25.6% (active) | growth (OVCAR-8 ovarian): 57.8% | growth (OVCAR-5 ovarian): 95.4% | growth (OVCAR-4 ovarian): 60.9% | growth (SK-OV-3 ovarian): 63.9% | growth (IGROV1 ovarian): 58.4% | growth (OVCAR-3 ovarian): 54% | growth (HS 578T breast): 27.9% | growth (NCI/ADR-RES ovarian): 51% | growth (T-47D breast): 36.4%

Nc1cc(N)nc(SCC(=O)O)n1
growth (RPMI-8226 leukemia): 102% | growth (OVCAR-8 ovarian): 100% | growth (OVCAR-5 ovarian): 107% | growth (OVCAR-4 ovarian): 106% | growth (SK-OV-3 ovarian): 105% | growth (IGROV1 ovarian): 106% | growth (OVCAR-3 ovarian): 111% | growth (HS 578T breast): 99.6% | growth (NCI/ADR-RES ovarian): 104% | growth (T-47D breast): 105%

Nc1c(C(=O)Nc2ccccn2)sc2nc3c(cc12)CCCC3
growth (RPMI-8226 leukemia): 55.9% | growth (OVCAR-8 ovarian): 65% | growth (OVCAR-5 ovarian): 77.6% | growth (OVCAR-4 ovarian): 74.9% | growth (SK-OV-3 ovarian): 42.4% | growth (IGROV1 ovarian): 55.2% | growth (OVCAR-3 ovarian): 23.9% | growth (HS 578T breast): 39.7% | growth (NCI/ADR-RES ovarian): 28.2% | growth (T-47D breast): 43%

CCOCCc1c(O)nc(SC)[nH]c1=O
growth (RPMI-8226 leukemia): 94.4% | growth (OVCAR-8 ovarian): 103% | growth (OVCAR-5 ovarian): 87.3% | growth (OVCAR-4 ovarian): 108% | growth (SK-OV-3 ovarian): 102% | growth (IGROV1 ovarian): 100% | growth (OVCAR-3 ovarian): 186% | growth (HS 578T breast): 92.9% | growth (NCI/ADR-RES ovarian): 96.5% | growth (T-47D breast): 110%
